Results from PubChem BioAssay AID1342 (University of Pittsburgh Molecular Library Screening Center, 2008).
Values without a mark were called inactive. How the calls were made is not given here.

Test: fluorescence polarization artefacts, biochemical, 57K campaign, artefact control, dose response (AID 1342)
Conditions: PKD fluorescence polarization interference counter-screen

Which IC50 does the source give for `C/C(=N\Nc1ncc(Cl)cc1Cl)c1ccccn1` here?
The IC50 was 16.7 µM.
